Results as given in PubChem BioAssay (NCI).
This is part of a sample that, as a whole, favours compounds with a hit. Of some 83,000 tested, about 20% had one in any assay.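 Step 1: grow cells in 96-well plates. Step 2: add test compound at a single concentration. Step 3: incubate 48 h. Step 4: record percent growth.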 A number with no mark means an inactive call. Activity calls are given as the source filed them. How the source made its calls: active means growth percent below 10; inactive means the rest.

Tests used:
Assay in all cases: NCI-60 one-dose screen, 48 h (100 = growth as untreated, 0 = no growth, -100 = all killed)
Details in all cases: 10 µM unless noted
[1] = tested on: NCI-H23 lung
[2] = tested on: NCI-H226 lung
[3] = tested on: NCI-H322M lung
[4] = tested on: HOP-62 NSCLC
[5] = tested on: NCI-H460 lung
[6] = tested on: HOP-92 NSCLC
[7] = tested on: NCI-H522 lung
[8] = tested on: A549/ATCC NSCLC
[9] = tested on: 786-0 renal
[10] = tested on: COLO 205 colon
[11] = tested on: DU-145 prostate
[12] = tested on: MALME-3M melanoma
[13] = tested on: MDA-MB-231 breast
[14] = tested on: RXF 393 renal
[15] = tested on: SF-268 CNS
[16] = tested on: SF-295 CNS
[17] = tested on: SF-539 CNS
[18] = tested on: UACC-257 melanoma
[19] = tested on: M14 melanoma

| SMILES | growth [1] | growth [2] | growth [3] | growth [4] | growth [5] | growth [6] | growth [7] | growth [8] | growth [9] | growth [10] | growth [11] | growth [12] | growth [13] | growth [14] | growth [15] | growth [16] | growth [17] | growth [18] | growth [19] |
| --- | --- | --- | --- | --- | --- | --- | --- | --- | --- | --- | --- | --- | --- | --- | --- | --- | --- | --- | --- |
| CCNC(=O)Oc1ccc(/C(=C(\C)c2ccc(Cl)cc2)c2ccc(OCCN(CC)CC)cc2)cc1 | 65.6% | 76.7% | 68.7% | 54.6% | 7.6% (active) | 57.9% | 55.4% | 45.8% | 24.7% | -57.8% (active) | 67.6% | -50.6% (active) | 44.3% | 31.4% | 51.7% | 21.3% | 58.2% | -54.9% (active) | -63.3% (active) |
| NC(=NCCCOc1ccc(Cl)cc1)Nc1ccc(Cl)cc1 | 23.4% | 107% | 31.8% | 33.9% | 48% | 21.6% | 27.8% | 24.1% | 58.4% | -65.6% (active) | 16.9% | -20.8% (active) | -6.18% (active) | 79.3% | 36.6% | 17.9% | 31.4% | 6.24% (active) | -35.7% (active) |
| COc1ccc(-c2nnc(SCC(=O)c3ccc(Cl)cc3)o2)cc1 | 93.9% | 103% | 108% | 95.7% | 110% | 105% | 76.3% | 92% | 96.9% | 112% | 108% | 106% | 98.7% | 113% | 101% | 101% | 95.6% | 107% | 106% |
| CCNc1ncnc2c1cnn2C1CCCO1 (centres undefined) | 118% | 94.2% | 109% | 99.4% | 105% | 60.9% | 111% | 95.4% | 109% | 105% | 120% | 110% | 110% | 105% | 96.9% | 101% | 105% | 99.6% | 104% |
| C/C1=C\CC[C@@]2(C)O[C@H]2[C@H]2OC(=O)C(CN3CCN(CC4C(=O)O[C@H]5[C@H]4CC/C(C)=C/CC[C@@]4(C)O[C@@H]54)CC3)[C@@H]2CC1 (some centres undefined) | 98.5% | 99.2% | 99.3% | 107% | 107% | 100% | 33.4% | 93.5% | 109% | 98.2% | 60.6% | 101% | 87.1% | 94.6% | 104% | 103% | 90.5% | 83.5% | 93.1% |
| COc1ccc2cc(-c3nn(-c4ccc(C(=O)O)cc4)cc3CO)ccc2c1 | 97.9% | 99.7% | 97% | 104% | 99.1% | 102% | 82.6% | 102% | 99.6% | 114% | 103% | 106% | 111% | 122% | 86.3% | 99.1% | 93.1% | 103% | 98.7% |
| CCOC(=O)c1cc(C(=O)c2ccc(O)c(O)c2)n2ccc(-c3ccn4c(C(=O)c5ccc(O)c(O)c5)cc(C(=O)OCC)c4c3)cc12 | 96.7% | 107% | 94.3% | 99.7% | 101% | 45.7% | 82.7% | 92.3% | 87% | 102% | 93.8% | 105% | 52.6% | 86.5% | 88.5% | 102% | 92.5% | 100% | 93.2% |
| COc1cccc(-c2nc(SCC(=O)Nc3ccc(C(=O)/C=C/c4ccc(OC)c(OC)c4)cc3)[nH]c(=O)c2C#N)c1 | 77.7% | 105% | 76.3% | 94.1% | 94.7% | 93.2% | 75.4% | 90.6% | 99.4% | 103% | 89.4% | 97.4% | 67.6% | 85.2% | 82.9% | 94.5% | 86.2% | 97.4% | 100% |
| COc1cc(/C=C/C(=O)Nc2cccnc2Nc2ccc(F)cc2)cc(OC)c1OC | 99.6% | 99% | 107% | 103% | 112% | 74.8% | 48.9% | 70.1% | 92.8% | 113% | 110% | 110% | 93.5% | 108% | 102% | 94.2% | 95.2% | 62.9% | 103% |
| Cn1ccnc1C(=O)/C=C/c1ccc(CC(=O)Nc2ccccc2)cc1 | 18.9% | 47% | 2.66% (active) | 6.23% (active) | -19% (active) | 26.6% | 12.8% | 5.36% (active) | 18.6% | 4.76% (active) | 10.3% | 72.8% | 12.6% | 12.1% | 10.6% | 26.2% | -18.5% (active) | 78.7% | 27.8% |
| COc1cccc(NC(=O)c2sc3nc(C)c(C(C)=O)cc3c2N)c1 | 65.5% | 83.7% | 45.5% | 44.7% | 10.8% | 52% | 40.1% | 20.5% | 58.5% | -1.6% (active) | 23.3% | 71.2% | 58.5% | 51.6% | 69.8% | 29.9% | 32% | 60.1% | 23.7% |
| O=C(/C=C/c1ccc(C(F)(F)F)cc1)Nc1ccc(C=C2c3ccccc3C(=O)c3ccccc32)cc1 | 49.2% | 67.8% | 97.3% | 78.8% | 62.3% | 55.6% | 20.8% | 44.6% | 62.1% | 66.5% | 72.4% | 76.6% | 77.3% | 68.4% | 67.3% | 59.2% | 83.5% | 35.1% | 59.1% |
| Cc1cc2nc(NC(=O)CN3CCN(CCN4C(=O)c5cccc6cccc(c56)C4=O)CC3)sc2cc1C | 89% | 89.2% | 85.2% | 94.9% | 91.7% | 74.9% | 87.3% | 70.3% | 82.8% | 99.6% | 91.7% | 89.5% | 92.4% | 87.5% | 86.3% | 91.2% | 80.9% | 99.2% | 94.3% |
| O=C1c2ccccc2OC=C(c2ccccc2)N1CCCCNc1ccc(S(=O)(=O)Nc2ncccn2)cc1 | 101% | 91.4% | 92.8% | 90.1% | 103% | 75.8% | 82.9% | 81.3% | 90.6% | 114% | 109% | 110% | 96.8% | 98.9% | 91% | 94% | 102% | 91.6% | 99.6% |
| COc1ccc2c(c1)C(=O)/C(=C/c1cccnc1)CC2 | 90.9% | 107% | 106% | 97.5% | 105% | 94.7% | 73.2% | 101% | 94.6% | 105% | 97% | 106% | 87.7% | 109% | 94.2% | 84.2% | 90.5% | 108% | 102% |
| CCN(CC)c1ccc2c(c1)Oc1nc(N)c(C#N)c(N)c1C2Sc1ccc(SC)cc1 (centres undefined) | -22.7% (active) | -46.9% (active) | -15.1% (active) | -25.3% (active) | -15.3% (active) | -12.5% (active) | -50.8% (active) | -2.37% (active) | -39.1% (active) | -73.6% (active) | -48% (active) | -15.9% (active) | -39.3% (active) | -67.6% (active) | 4.56% (active) | -54.2% (active) | -71.8% (active) | 55.6% | -42.3% (active) |
